Shown are actives, neighbours in structure and some others; about 2.4% of the full set was active somewhere.
ANO1 block – mouse TMEM16A channel inhibition, primary screen; AID 588511; HEK293 TMEM16A/YFP iodide influx fluorescence, ionomycin; 310,000 compounds, 1.2% hits; normalized B-score (activity score, 25-100; higher = stronger inhibition) at 10 µM; Q8BHY3;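 active = ratio plate-corrected score three or more library SD toward inhibition, starting fluorescence score within five deviations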;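 also: score derived from kinetic fluorescence span divided by baseline fluorescence per well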
TMEM16A act – activates or potentiates the mouse TMEM16A chloride channel | Q8BHY3 | HEK293 TMEM16A/YFP-H148Q/I152L, iodide quench fluorescence; stronger effect = lower value | B-score at 10 µM | 340,000 compounds, 0.3% hits;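 active = fluorescence-ratio B-score plate-corrected deviation score at least 3 library SD below zero, with starting fluorescence score within 5 deviations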;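 also: channel opened by trigger with iodide after compound preincubation; score built on the fluorescence ratio of max minus min over baseline; more negative score means more quench and so TMEM16A activation or potentiation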
CHT inh – inhibits the human high affinity choline transporter; Q9GZV3; CHT-expressing cells, membrane potential dye, choline response; stronger effect = lower value; B-score at 10 µM; 310,000 compounds, 0.86% hits; AID 488975;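 active = B-score over 3 SD under the library average, and starting fluorescence ratio not unusually high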;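 also: choline stimulus applied at its EC90 after an EC20 pre-addition; B-score computed on integrated fluorescence ratio after choline addition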
CHT PAM – human CHT allosteric activation; Q9GZV3; CHT-expressing cells, membrane potential dye, choline EC20; stronger effect = higher value; LV-AA mutant CHT in HEK293 cells; B-score at 10 µM; 310,000 compounds, 0.49% hits;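 active = initial fluorescence not abnormally high and integrated response B-score, plate-corrected, over 3 SD above library mean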
CHT activ conf – confirmation of human choline transporter (CHT) activators; shares compounds with CHT PAM; CHT-expressing cells, membrane potential dye fluorescence (FDSS); % of choline EC20–EC90 response window; HEK293 expressing CHT LV-AA mutant; choline added at its EC20; activation, % at 10 µM; 2,500 compounds, 91% hits;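 active = primary screen active, with duplicate mean activation above negative control mean plus 3 SD, cut at about 11% in these data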
HEK293 MP dye – CHT activator counter-screen hit in parental HEK293 cells; ratio readout change at 10 µM, hits read low; membrane potential dye fluorescence (FDSS); measured after EC20 choline addition; 2,500 compounds, 62% hits; shares compounds with CHT PAM;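 active = duplicate-averaged ratio beyond 3 SD from buffer wells, up or down, though filed actives are nearly all decreases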
TMEM16A reconf – re-confirmation of mouse TMEM16A chloride channel inhibitors; shares compounds with ANO1 block; HEK293 TMEM16A/YFP-H148Q, iodide quench fluorescence; ionomycin added to raise cell calcium; inhibition, % at 10 µM; 2,300 compounds, 39% hits; AID 652189;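 active = mean duplicate percent inhibition, scaled so buffer wells are 0 and the reference blocker 100, over three buffer SD above buffer mean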
TMEM16A Ca cntr – counter-screen for TMEM16A inhibitors: effect on calcium mobilization; TMEM16A/YFP HEK293, Fluo4 calcium mobilization; AID 652231; shares compounds with ANO1 block; 2,300 compounds, 2% hits; calcium response (% of ionomycin), % at 10 µM;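 active = duplicate-averaged calcium signal over 20% of the ionomycin maximum, relative to buffer baseline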;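 also: each well's signal is peak minus trough fluorescence divided by its pre-addition baseline; 0% = buffer wells and 100% = ionomycin wells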
YFP-HEK293 quench – parental YFP-HEK293 iodide quench counter-screen activity; YFP ratio F(max-min)/F0 at 10 µM; shares compounds with ANO1 block; ionomycin; 2,300 tested, under 10 active;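 active = yellow fluorescent protein signal ratio exceeding the buffer control mean by over 5 SD of those controls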;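 also: ratio is mean of duplicate wells from kinetic YFP trace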
ClC-1 rat inh – blocks the rat ClC-1 voltage-dependent chloride channel | 2,300 tested, under 10 active | CHO ClC-1-YFP, iodide influx fluorescence quench; iodide control reads 0, buffer control 100 | ratio percent, % at 10 µM | AID 652236 | shares compounds with ANO1 block;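 active = duplicate-mean ratio percent above the mean of iodide-only control wells, which defines zero, plus 5 of their SD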;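 also: higher percent means stronger block of ClC-1 iodide influx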
* marks the source's active call; other numbers are inactive results; i = inactive; / = not tested or not shown.

SMILES | ANO1 block | TMEM16A act | CHT inh | CHT PAM | CHT activ conf | HEK293 MP dye | TMEM16A reconf | TMEM16A Ca cntr | YFP-HEK293 quench | ClC-1 rat inh
Cc1cc(C)nc(NC(N)=NCCc2ccccc2)n1 | / | i | / | / | / | / | / | / | / | /
CC1CCN(S(=O)(=O)c2ccc(C(=O)N3CCOCC3)cc2)CC1 | i | i | i | i | / | / | / | / | / | /
O=C(OC1CCOC1=O)c1cccc(S(=O)(=O)N2CCc3ccccc3C2)c1 (configuration not stated) | i | i | i | i | / | / | / | / | / | /
C=CC[n+]1c(-c2ccc(Cl)cc2Cl)csc1Nc1c(C)n(C)n(-c2ccccc2)c1=O | i | i | i | 8.4* | 5 | i | / | / | / | /
c1ccc(NCCC2OCC3(CO2)COC(CCNc2ccccc2)OC3)cc1 (configuration not stated) | / | i | / | / | / | / | / | / | / | /
Cc1ccc2nc3c(cc(C#N)c(=N)n3Cc3cccnc3)c(=O)n2c1 | i | / | i | 8.5* | 41* | -28* | / | / | / | /
O=C(NC1CCCc2ccccc21)C12CC3CC(CC(O)(C3)C1)C2 (configuration not stated) | i | i | i | i | / | / | / | / | / | /
Cc1ccc(S(=O)(=O)/C(C#N)=C/c2c(N3CCN(C)CC3)nc3c(C)cccn3c2=O)cc1 | i | i | i | 7.4* | 50* | -46* | / | / | / | /
CCOC(=O)c1cnc2c(c(C)nn2C)c1Oc1ccc(Cl)cc1 | i | i | i | 6.4* | 27* | i | / | / | / | /
Cc1cc(N2CCN(C)CC2)n2cc(-c3ccc(F)cc3)nc2n1 | i | i | i | 6.9* | 39* | -64* | / | / | / | /
COc1ccc(C[C@H]2CN3C(=NC[C@@H]3C)N2CCNC(=O)CCC2CCCCC2)cc1 | i | i | i | i | 4 | i | / | / | / | /
Cc1cc(C)nc(NC(N)=NCCc2c[nH]c3ccccc23)n1 | i | i | i | 8.6* | 60* | -61* | / | / | / | /
COc1ccc(C)cc1Nc1n[n+](-c2ccccc2)c(-c2ccc(C(=O)O)cc2)s1 | i | i | i | i | / | / | / | / | / | /
CN(Cc1ccccc1)S(=O)(=O)c1ccc(NC(=O)c2ccccc2C(=O)O)cc1 | i | i | i | i | / | / | / | / | / | /
OCCN(CCCn1c(-c2ccncc2)nc2ccccc21)c1nc(CN2CCCCC2)cs1 | i | i | i | i | 60* | -44* | / | / | / | /
CCC[n+]1c(C)sc2c(OC)ccc(OC)c21 | i | i | i | 12* | 47* | i | / | / | / | /
CCOC(=O)C1C(c2cccs2)NC(=O)N(C)C1(O)C(F)(F)F (configuration not stated) | i | i | i | i | / | / | / | / | / | /
CCCn1c(=O)c2ccccc2n2c(SCCNCCO)nnc12 | i | i | i | 9.1* | 57* | -51* | / | / | / | /
CCCCCC(=O)N/N=C(\C)c1ccc(NC(=O)c2ccco2)cc1 | i | i | i | i | / | / | / | / | / | /
COc1cc(CNc2ccc3[nH]c(=O)[nH]c3c2)ccc1OCc1ccc(C)cc1 | i | / | i | i | / | / | / | / | / | /
Cc1ccc(SCCNC(=O)c2ccc(C)c(S(=O)(=O)Nc3cccc(C)c3)c2)cc1 | i | i | i | i | / | / | / | / | / | /
C[N+]1=C(/C=C/Nc2ccccc2Cl)C(C)(C)c2ccccc21 | i | i | i | i | / | / | / | / | / | /
Cc1ccccc1NC(=O)OCc1cccnc1Sc1ccc(Cl)cc1 | i | i | i | i | / | / | / | / | / | /
